# Measured values taken from PubChem BioAssay (NCI).
# This is part of a sample that, as a whole, favours compounds with a hit. Of some 79,000 tested, about 15% had one in any assay. Unmarked numbers belong to inactive results. Active and inactive are the calls of the source. Rule as the data show it: active = growth inhibition above about 70%; inactive = the rest. Where a SMILES comes first, the peptide text is derived from it. [ ]: non-standard residue; d: D form. The star is where a group is joined. Phe(4-NO2) = N[CH](Cc1ccc([N+](=O)[O-])cc1)C(=O)O; Boc = CC(C)(C)OC(=O)*
# Assays:
# [1] = NCI Yeast Anticancer Drug Screen. Data for the rad50 strain (AID 155);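 also: 0% = growth of vehicle-only cultures of the same strain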; conditions: S. cerevisiae rad50 strain growth inhibition; at 50.0 µM; hits give high values
# Outline: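 Readout: growth inhibition relative to vehicle-treated cultures. Compound exposure was carried out in a genetically defined yeast strain deficient in DNA damage repair.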
# [2] = NCI Yeast Anticancer Drug Screen. Data for the mec2-1 strain (AID 157); conditions: S. cerevisiae mec2-1 strain, at 50.0 µM, hits give high values
# Outline: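 mec2-1 yeast strain, carrying an alteration in DNA damage repair or cell cycle control, was exposed to compounds; growth inhibition was measured relative to vehicle-treated controls.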
# [3] = NCI Yeast Anticancer Drug Screen. Data for the sgs1 mgt1 strain (AID 161);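 also: 0% = growth of cultures given vehicle only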; conditions: S. cerevisiae sgs1 mgt1 strain, at 50.0 µM, hits give high values
# Outline: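 This yeast growth screen uses a strain with defined DNA-repair lesions; compound-treated growth is compared with vehicle-treated growth.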
# [4] = NCI Yeast Anticancer Drug Screen. Data for the cln2 rad14 strain (AID 165);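 also: 0% = growth equal to vehicle treated cultures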; conditions: S. cerevisiae cln2 rad14 strain, at 50.0 µM, hits give high values
# Outline: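 Yeast carrying cln2 and rad14 alterations (cell cycle control and DNA damage repair) were exposed to compounds. Growth inhibition was measured against vehicle-treated controls.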
# [5] = NCI Yeast Anticancer Drug Screen. Data for the bub3 strain (AID 167); conditions: S. cerevisiae bub3 mutant strain, at 50.0 µM, hits give high values
# Outline: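 Readout: yeast growth inhibition, expressed relative to vehicle-only wells. The test organism is a mutant strain from a panel with lesions in DNA repair or checkpoint genes.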
# [6] = NCI Yeast Anticancer Drug Screen. Data for the mlh1 rad18 strain (AID 175); conditions: S. cerevisiae mlh1 rad18 strain growth inhibition; at 50.0 µM; hits give high values
# Outline: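 Growth inhibition of the yeast strain was measured after compound exposure and expressed relative to vehicle-treated controls. The strain carries defined defects in DNA damage repair.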
Compound,growth inhibition [1],growth inhibition [2],growth inhibition [3],growth inhibition [4],growth inhibition [5],growth inhibition [6]
COC(NC(N)=O)C(=O)O (stereo unspecified),6.9%,12.3%,-1.25%,-0.9%,11.9%,13.7%
C=C(C)C1CC=C(C)[C@](O)(C2(O)C[C@H](C(=C)C)CC=C2C)C1 (stereo partly specified),-0.55%,6.95%,26.1%,23.9%,6.6%,9.65%
Cc1cc(C)n2ncnc2n1,16.9%,-22.6%,7.9%,4.15%,-5.15%,5.35%
COc1ccc(/C=C2\CCN=C2c2ccccc2)cc1OC,-1.65%,-1.85%,2.85%,-23.3%,4.4%,2.65%
O=C(O)c1cccc2ccc3cccc(C(=O)O)c3c12,-5.35%,-6.05%,-0.45%,-74.8%,2%,-17.2%
NC1Nc2ccccc2NC1=O (stereo unspecified),4.85%,10.2%,3.4%,-3.15%,6.4%,0.05%
Cc1ccccc1NC(=O)Cc1csc2[n+]1C(=O)/C(=C\c1ccc3c(c1)OCO3)S2,22.9%,7.6%,17.9%,3%,11.2%,7%
C=C1C(=O)C=C2C=C3C(=O)C(C)(C)C[C@]3(O)C12C (stereo partly specified),84.3% (active),92% (active),89% (active),82.5% (active),86.2% (active),-21.7%
CCOc1cc(/C=N/NC(=O)C(O)C(O)C(O)C(O)CO)ccc1O (stereo unspecified),1.5%,38.6%,27.9%,4.45%,39.8%,30.6%
COC(=O)CCC(NC(=O)OC(C)(C)C)C(=O)NC(Cc1ccc([N+](=O)[O-])cc1)C(=O)NC(CCC(=O)OC)C(=O)OC (stereo unspecified) (Boc-Glu(OMe)-[Phe(4-NO2)]-Glu(OMe)-OMe; configuration not given here),7.6%,-6.6%,9.9%,20.6%,11.7%,-44.1%
CC(=O)Nc1ccc(C)cc1[N+](=O)[O-],-29.6%,1.15%,-29.2%,-29.9%,-42.5%,-43.2%
O=C(O)CCCCC1CCSS1 (stereo unspecified),32.2%,15.8%,46%,20.1%,25.5%,20.9%
COc1cc2c(cc1OC)C1CCN3CCCC3N1CC2 (stereo unspecified),-7.8%,7.6%,0.1%,-14.9%,2.2%,3.3%
O=[N+]([O-])c1ccc(N/N=C(/c2ccc3ccccc3c2)c2ccccc2F)c([N+](=O)[O-])c1,-9%,-4.6%,-12.2%,-12%,-1.85%,-13.6%
O=C(NCCCN(CCCCN(CCCNC(=O)C(F)(F)F)Cc1ccc2ccccc2c1)Cc1ccc2ccccc2c1)C(F)(F)F,83.4% (active),87.3% (active),88.5% (active),88.2% (active),87% (active),92.5% (active)
CN=C(NC(=S)N(C)C)N(C)C,-4.3%,-6.85%,-9.4%,-7.85%,-14.1%,2.75%
CC(=O)Oc1ccc(I)cc1C(=O)O,5.7%,-29.4%,1.25%,-12.7%,6.75%,-11.8%
[Cu+2].[Cu+2].c1ccc2c(c1)-c1nc-2nc2[n-]c(nc3nc(nc4[n-]c(n1)c1ccccc41)-c1ccccc1-3)c1cc3c4nc5nc(nc6[n-]c(nc7nc(nc([n-]4)c3cc21)-c1ccccc1-7)c1ccccc61)-c1ccccc1-5,-1.75%,-9.45%,11.1%,-40.3%,-11.1%,11.3%
COc1cccc(NCC(=O)Nn2c(-c3ccccc3)nc3ccccc3c2=O)c1,-37.5%,-40.8%,-27.2%,-3.05%,5%,-23%
CCCNC(=O)c1ccccc1O,9.95%,3.05%,3.9%,1.4%,0.3%,7.45%
Cc1cccc2c3c(ccc12)C(=O)OC3=O,-0.3%,-2.85%,4.1%,-22.3%,-6.5%,4.25%

Compound,growth inhibition [1],growth inhibition [2],growth inhibition [3],growth inhibition [4],growth inhibition [5],growth inhibition [6]
Cc1ccccc1Nc1nc2ccccc2nc1NS(=O)(=O)c1ccccc1,5.1%,0%,5.85%,-0.8%,18.1%,-58.4%
Cc1csc2n(C)c(=O)c3ccccc3[n+]12,16.8%,9.4%,-20.4%,4.65%,-1.75%,32.8%
COC(=O)C(Cc1ccc2c(c1)CCC2)Cc1ccc2c(c1)CCC2,-46.9%,-16.4%,-7.4%,-41.6%,11.1%,-22.4%
Cc1ccc(S(=O)(=O)OCC(C)(C)CC#N)cc1,10.9%,30.6%,35.9%,16.9%,46.4%,23.9%
COC(=O)CC1C=CC(OC)[C@@]2(C)C(=O)C(OC)=CC(=O)[C@@H]12 (stereo partly specified),8.7%,-15.1%,-11.4%,19.6%,2.4%,-3.45%
N/N=C(/CC(O)(C(F)(F)F)C(F)(F)F)c1ccccc1,-10.8%,-24.9%,-13.9%,-3.7%,3%,2.65%
Cc1ccc(SC(F)(F)C(F)C(F)(F)F)cc1 (stereo unspecified),-4.65%,-3.6%,-7.75%,9.45%,7.9%,-1.1%
O=C(Nc1nc2ccc([N+](=O)[O-])cc2s1)C(=O)C(C(=O)c1ccncc1)C1OC(=O)c2ccccc21 (stereo unspecified),24.1%,9.25%,-19.5%,39.2%,49.8%,27.3%
Cc1c(C)c(C)c(S(=O)(=O)NCCCNS(=O)(=O)c2c(C)c(C)c(C)c(C)c2C)c(C)c1C,3.85%,-28.7%,-7.2%,7.7%,-4.95%,-1.1%
O=C(Nc1ccccc1CCl)Nc1ccccc1CCl (tested in a mixture with another compound),7.6%,3.35%,-11.4%,3.65%,-4.1%,15.4%
O=C(O)/C=C\c1ccc(OC(=O)c2ccccc2)cc1,-1.1%,-12.6%,-21%,-24.6%,-4.95%,33.1%
O=C(CCl)OCCN(CCOC(=O)CCl)Cc1coc2ccccc2c1=O,-4.35%,-16.2%,-4.85%,-23.4%,-1.1%,-5.65%
O=C(CCCC(=O)NNC(=O)Nc1cccc(Cl)c1)NNC(=O)Nc1cccc(Cl)c1,-13.2%,-2.2%,-10.9%,-12.9%,-1.7%,-10.6%
OCC(O)C(O)C(O)c1nn(-c2ccccc2)c2nc3ccc(Cl)cc3nc12 (stereo unspecified),-0.8%,9%,6.05%,-3.8%,9.25%,5.3%
C=CCSC(=S)Nc1nc2ccc(C)cc2s1,-19.9%,4.75%,0.25%,0.2%,-2.05%,2.1%
c1cnc2c3ccncc3c3nc(-c4ccncc4)[nH]c3c2c1,-10.2%,-12.8%,-11.3%,-34.8%,-17.3%,-17.2%
COc1ccc(/C=C/C(=O)c2ccc3c(c2)OCO3)cc1OC,-15.6%,-14.8%,-45.1%,-6.65%,-33.7%,-23.5%
CCN(CC)C(=O)C(C)n1cc(C)c(=O)[nH]c1=O (stereo unspecified),-32.2%,-39.2%,-19.9%,5.35%,-2.55%,-3.85%
CC(=O)OC1C(O[C@H]2CC[C@]34O[C@]35CC[C@]3(C)C(C6(C)CC[C@@H](C(C)(C)O)O6)[C@@H](O)CC3(C)[C@@H]5CC(OC3OC(CO)C(O)C(O)C3O)C4C2(C)C)OCC(O)C1O (stereo partly specified),-8.4%,-21.6%,2.7%,1.85%,0.7%,6.35%
c1ccc(-c2nc3ccccc3o2)cc1,31.3%,21.4%,26.9%,4.25%,27.4%,37.4%
